According to PubChem BioAssay (NCATS):
Results filed as inconclusive are left out. Calls of active or inactive are those of the source. The call rests on the fitted dose curve; in most records, active means well fitted inhibition curve with a large enough effect; inconclusive means small, poorly fitted or top-dose-only effect; inactive means flat fitted curve, though single readings scatter.

Experiments:
Test in all cases: qHTS profiling for inhibitors of Plasmodium falciparum proliferation (AID 504749); further: nearly all actives have a fitted effect of over 60% in size
Details in all cases: P. falciparum in erythrocytes, SYBR Green DNA, 72 h; series mostly up to 28.7 µM
[1] = test system: CP262
Procedure, shortened: (§1)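 P. falciparum-infected erythrocytes (0.3% parasitemia, 2.5% hematocrit final) were exposed to compounds for 72 h at 37 C in 5% CO2, then lysed with SYBR Green buffer overnight at room temperature; parasite DNA fluorescence was normalized to artemisinin and DMSO controls.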

[2] = test system: CP265
Procedure, shortened: as §1

[3] = test system: CP266
Procedure, shortened: as §1

[4] = test system: CP268
Procedure, shortened: as §1

[5] = test system: CP269
Procedure, shortened: as §1

[6] = test system: CP286
Procedure, shortened: as §1

[7] = test system: CP291
Procedure, shortened: as §1

[8] = test system: CP297
Procedure, shortened: as §1

[9] = test system: CP305
Procedure, shortened: as §1

[10] = test system: CP315
Procedure, shortened: as §1

[11] = test system: CP325
Procedure, shortened: as §1

[12] = test system: CP329
Procedure, shortened: as §1

[13] = test system: CP335
Procedure, shortened: as §1

[14] = test system: DFO2036
Procedure, shortened: as §1

[15] = test system: DIV14
Procedure, shortened: as §1

[16] = test system: DIV17
Procedure, shortened: as §1

[17] = test system: DIV30
Procedure, shortened: as §1

[18] = test system: Dd2
Procedure, shortened: as §1

[19] = test system: ECU
Procedure, shortened: as §1

[20] = test system: FAB9
Procedure, shortened: as §1

[21] = test system: GB4
Procedure, shortened: as §1

[22] = test system: HB3
Procedure, shortened: as §1

[23] = test system: ICS
Procedure, shortened: as §1

[24] = test system: JCK
Procedure, shortened: as §1

[25] = test system: N140
Procedure, shortened: as §1

[26] = test system: P93_24
Procedure, shortened: as §1

[27] = test system: P94_40
Procedure, shortened: as §1

[28] = test system: PAD
Procedure, shortened: as §1

[29] = test system: PC15
Procedure, shortened: as §1

[30] = test system: PC26
Procedure, shortened: as §1

[31] = test system: PC49
Procedure, shortened: as §1

[32] = test system: SC27B
Procedure, shortened: as §1

[33] = test system: TAB113
Procedure, shortened: as §1

[34] = test system: TAB165
Procedure, shortened: as §1

[35] = test system: W2
Procedure, shortened: as §1

Measured: Potency

CO/N=C(\C(=O)N[C@@H]1C(=O)N2C(C(=O)[O-])=C(C[N+]3(C)CCCC3)CS[C@@H]12)c1csc(N)n1
inactive: all assays above
